Test results: PubChem BioAssay AID1159580 (chemical genetic matrix, 2015)
Screen size: about 5,500 compounds; about 2,000 (36%) were called active. Inconclusive results (about 18%) are left out. No stated cut-off is given here; in the data, active means normalized growth mostly below about 0.91 (no sharp cut-off); inconclusive means no clear call, values can overlap the other calls; inactive means mostly above about 0.92. The list shows a part of the results.

Experiment: chemical genetic growth profiling, strain panel (AID 1159580);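 further: tested at 20 µM; growth read once vehicle control cultures reached saturation at 30 °C; 1 = growth at the plate median or of vehicle wells; lower values mean less growth of the strain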
Settings: growth OD

Measured: normalized growth

N#CCCN1C(=O)C2(OCCO2)c2ccccc21
inactive: S. cerevisiae deletion strains, locus YAL013W, strain DEP1, active compounds read low 1.01 | S. cerevisiae deletion strains, locus YBR229C, strain ROT2, active compounds read low 1.01 | S. cerevisiae deletion strains, locus YCL061C, strain MRC1, active compounds read low 1 | S. cerevisiae deletion strains, locus YDL101C, strain DUN1, active compounds read low 0.976 | S. cerevisiae deletion strains, locus YDR150W, strain NUM1, active compounds read low 0.977 | S. cerevisiae deletion strains, locus YEL061C, strain CIN8, active compounds read low 0.997 | S. cerevisiae deletion strains, locus YGR078C, strain PAC10, active compounds read low 1 | S. cerevisiae deletion strains, locus YHR030C, strain SLT2, active compounds read low 1 | S. cerevisiae deletion strains, locus YHR087W, strain rtc3, active compounds read low 0.991 | S. cerevisiae deletion strains, locus YJL187C, strain SWE1, active compounds read low 1 | S. cerevisiae deletion strains, locus YJR043C, strain POL32, active compounds read low 1 | S. cerevisiae deletion strains, locus YJR075W, strain HOC1, active compounds read low 1 | S. cerevisiae deletion strains, locus YLR039C, strain RIC1, active compounds read low 1.02 | S. cerevisiae deletion strains, locus YLR058C, strain SHM2 (second series), active compounds read low 1 | S. cerevisiae deletion strains, locus YLR085C, strain ARP6, active compounds read low 1.02 | S. cerevisiae deletion strains, locus YLR262C, strain YPT6, active compounds read low 1.02 | S. cerevisiae deletion strains, locus YML094W, strain GIM5, active compounds read low 0.986 | S. cerevisiae deletion strains, locus YMR219W, strain ESC1, active compounds read low 1.01 | S. cerevisiae deletion strains, locus YMR263W, strain SAP30, active compounds read low 1.05 | S. cerevisiae deletion strains, locus YMR307W, strain GAS1, active compounds read low 1.05 | S. cerevisiae deletion strains, locus YNL153C, strain GIM3, active compounds read low 1.02 | S. cerevisiae deletion strains, locus YNL298W, strain CLA4 (second series), active compounds read low 1 | S. cerevisiae deletion strains, locus YNL322C, strain KRE1, active compounds read low 0.997 | S. cerevisiae deletion strains, locus YNR030W, strain Alg12, active compounds read low 1 | S. cerevisiae deletion strains, locus YOL006C, strain TOP1, active compounds read low 1.02 | S. cerevisiae deletion strains, locus YPL055C, strain LGE1, active compounds read low 1.02 | S. cerevisiae deletion strains, locus YPL241C, strain CIN2, active compounds read low 1.01 | S. cerevisiae deletion strains, locus YPR135W, strain CTF4, active compounds read low 1.09 | S. cerevisiae strains, strain wild type, active compounds read low 1.02
